# Only some compounds are listed: those with a hit (about 16% of all), similar ones and a draw of the others.
# TDP1 block: qHTS Assay for Inhibitors of Tyrosyl-DNA Phosphodiesterase (TDP1) | Tyrosyl-DNA phosphodiesterase 1 (Homo sapiens), Q9NUW8 | recombinant TDP1, AlphaScreen DNA substrate cleavage | Potency, µM (top dose mostly 130 µM), without a hit: at the top dose activity change, negative = inhibition, actives largely listed as inhibitors | 0.28% of 350,000 active | AID 485290, 2010; note: potency is the fitted concentration of half-maximal effect; % is set by controls: 0 for no effect and ±100 for the full control effect; nearly all actives have a fitted effect of over 40% in size
# Target sequence (Q9NUW8 whole entry, looked up): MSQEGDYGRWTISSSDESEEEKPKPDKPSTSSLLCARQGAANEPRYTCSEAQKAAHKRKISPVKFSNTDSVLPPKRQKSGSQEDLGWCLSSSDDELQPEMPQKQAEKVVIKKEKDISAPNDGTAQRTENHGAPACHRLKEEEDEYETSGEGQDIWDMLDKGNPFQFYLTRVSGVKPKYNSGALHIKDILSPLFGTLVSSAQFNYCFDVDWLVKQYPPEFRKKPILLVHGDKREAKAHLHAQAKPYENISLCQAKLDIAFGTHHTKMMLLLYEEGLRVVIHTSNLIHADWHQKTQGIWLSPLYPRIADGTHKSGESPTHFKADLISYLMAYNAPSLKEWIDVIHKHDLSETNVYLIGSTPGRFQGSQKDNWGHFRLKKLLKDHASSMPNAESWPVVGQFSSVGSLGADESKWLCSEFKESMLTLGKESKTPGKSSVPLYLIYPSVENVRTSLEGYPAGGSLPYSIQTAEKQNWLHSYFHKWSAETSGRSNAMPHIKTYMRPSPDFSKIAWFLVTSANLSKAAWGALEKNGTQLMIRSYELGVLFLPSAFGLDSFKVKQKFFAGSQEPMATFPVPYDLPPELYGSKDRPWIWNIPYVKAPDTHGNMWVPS
#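 Here, a 5' biotin and 3' phosphotyrosine-FITC DNA oligonucleotide reports Tdp1 activity: intact substrate bridges AlphaScreen beads, while cleavage leaves a 3' phosphate and drops signal. All incubations at room temperature.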
# uPA surface inh: qHTS for Inhibitors of Cell Surface uPA Generation; Potency, µM (series often up to 38.3 µM), for the others: at the highest dose activity change, negative = inhibition, hits mostly inhibitors; 0.31% of 330,000 active; cell surface uPA generation assay, qHTS; active = well fitted inhibition curve with a large enough effect; inconclusive = small, poorly fitted or top-dose-only effect; inactive = no such curve, though single readings can be large or run the other way; tested in mouse RAW 264.7 cells; note: potency is the fitted concentration of half-maximal effect; % is set by controls: 0 for no effect and ±100 for the full control effect; nearly all actives have a fitted effect of over 55% in size
# miR-21 act: qHTS Assay for Modulators of miRNAs and/orActivators of miR-21; HeLa miR-21 FLuc reporter, luciferase, 48 h; Potency, µM (top dose mostly 38.3 µM), without a hit: at the highest dose activity change, positive = activation, most hits filed as activators; 340,000 tested, under 10 active; AID 2288, 2010;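 note: % of control where 0% means no effect; miR-21 action dims this reporter so a rising signal means less miR-21 action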
#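 Compounds were titrated across several concentrations (up to approximately 40 uM) and incubated 48 hours with HeLa miR-21-FLuc reporter cells (miR-21 target sequence downstream of FLuc, endogenous miR-21). Readout was firefly luciferase luminescence after lytic detection reagent.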
# TDP1 cell noCPT: qHTS for Inhibitors of human tyrosyl-DNA phosphodiesterase 1 (TDP1): qHTS in cells in absence of CPT. DT40 Tdp1-/- hTDP1 cells, no CPT, ATP luminescence, 48 h. Potency, µM (doses to about 46.2 µM), for the others: top-dose activity change, negative = growth inhibition, usual class: inhibitors. 15% of 420,000 active. AID 686978, 2013; note: potency is the fitted concentration of half-maximal effect; % is set by controls: 0 for no effect and ±100 for the full control effect; nearly all actives have a fitted effect of over 55% in size
#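 Stably hTDP1-transfected Tdp1-null chicken DT40 cells were treated with library compounds minus camptothecin and grown for at least 48 hr at 37 °C, after which cellular ATP was quantified by luminescence.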
# DT40 TDP1 CPT: qHTS for Inhibitors of human tyrosyl-DNA phosphodiesterase 1 (TDP1): qHTS in cells in presence of CPT. chicken DT40 Tdp1-/-;hTDP1 cells + 20 nM CPT, ATP luminescence, 48 h. 12% of 420,000 active. AID 686979, 2013. Potency, µM (top dose mostly 46.2 µM), without a hit: at the top dose activity change, negative = growth inhibition, most hits filed as inhibitors; note: potency is the fitted concentration of half-maximal effect; % is set by controls: 0 for no effect and ±100 for the full control effect; nearly all actives have a fitted effect of over 55% in size
#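 Chicken DT40 Tdp1-/- cells stably complemented with human TDP1 were seeded at 400 cells/well in medium containing 20 nM camptothecin, exposed to pin-transferred compounds, and grown at 37 °C for at least 48 hr. Viability was read as ATP luminescence.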
# Numbers without * were called inactive; ? = inconclusive; nt = not tested or not shown; [ ] = dose if it differs, or a comment. Unless noted, calls come from the whole dose curve; as a rule, active = well fitted curve in the direction sought with a large enough effect; inconclusive = small, poorly fitted or top-dose-only effect, or another doubt; inactive = no such curve, though single readings can be large; an effect the other way counts as inactive or inconclusive.
SMILES,TDP1 block,uPA surface inh,miR-21 act,TDP1 cell noCPT,DT40 TDP1 CPT
CC(O)[C@@H]1NC(=O)[C@H](Cc2ccccc2)NC(=O)[C@H](C(C)O)NC(=O)[C@H](CCCCN)NC(=O)[C@H](Cc2c[nH]c3ccccc23)NC(=O)[C@H](Cc2ccccc2)NC(=O)[C@H](Cc2ccccc2)NC(=O)[C@H](CC(N)=O)NC(=O)[C@H](CCCCN)NC(=O)[C@@H](NC(=O)CNC(=O)[C@H](C)N)CSSC[C@@H](C(=O)O)NC(=O)[C@H](CO)NC1=O (some centres not stated),nt,nt,nt,-13%,-7%
Cc1cc(C(=O)C(=O)N(C)C)c(C)n1-c1ccc([N+](=O)[O-])cc1,2%,nt,-3%,-25%,-20%
CN(C)C(CNC(=O)c1ccc(Cl)c(S(=O)(=O)N2CCCCCC2)c1)c1ccccc1 (configuration not stated),1%[56.1 µM],?,nt,?,?
COC(=O)Cn1c(CN2CCN(c3ccc(F)cc3)CC2)nc2c1c(=O)n(C)c(=O)n2C,1%,-20%,1%,1.8µM*,2.3µM*
Cc1ccc2c(c1)S(=O)(=O)N(C)C(c1ccccc1)=C2,nt,3%,nt,?,18µM*
Cc1c(NC(=S)N/N=C/c2ccc(N(C)C)cc2)c(=O)n(-c2ccccc2)n1C,3%,3%,-2%,?,16µM*
O=C(NC1CCN(Cc2ccccc2)C1)c1cccc(S(=O)(=O)N2CCOCC2)c1 (configuration not stated),1%,-4%,nt,-20%,-33%
O=c1[nH]nc(-c2ccc(OCc3ccc(Cl)cc3Cl)cc2)o1,nt,7%,-2%,21%,-4%
CCOc1ccccc1/C=N/Nc1ccc(Cl)nn1,nt,3%,-10%,-21%,5%
CCCCOc1ccc(C(=O)NCC(=O)NCC(=O)OCC)cc1,5%,-5%,7%,?,16µM*
COc1ccccc1-c1nn2c(C3COc4ccccc4O3)nnc2s1 (configuration not stated),1%,1%,-17%,?,?
CCOC(=O)N1CCN(C(=O)c2ccc3c(=O)n(CCc4ccccc4)c(=O)[nH]c3c2)CC1,-6%,6%,1%,-26%,?
COc1ccc(-c2nn3c(-c4cc(-c5ccccc5)n[nH]4)nnc3s2)cc1,nt,nt,nt,2.8µM*,3.5µM*
COc1cc(Cl)c(C)cc1NC(=O)C1CCCN(c2ncnc3onc(-c4ccc(F)cc4)c23)C1 (configuration not stated),1%,nt,8%,8.2µM*,15µM*
COc1cc2c(NC3CCN(C)CC3)nc(N3CCCN(C)CC3)nc2cc1OCC1CCNCC1,nt,nt,nt,-14%,-4%
Cc1ccc(S(=O)(=O)N2CCN(C(=O)c3c(-c4ccccc4)noc3C)CC2)c(C)c1,2%,1%,-1%,?,18µM*
CCC(C(=O)NCc1ccco1)N(C(=O)CNS(=O)(=O)c1ccc(F)cc1)c1ccccc1F (configuration not stated),6%[0.0935 µM],1%,-3%,?,-21%
N=c1c2c(-c3ccccc3)c(-c3ccccc3)n(Cc3ccco3)c2ncn1CCCO,3%,-3%,29%,23µM*,13µM*
CC(C)(c1ccccc1)c1ccc(OCCN2CCOCC2)cc1,nt,6%,0%,16µM*,?
CCN1C(=O)[C@@H]2[C@@H](c3ccc(-c4ccc(OC)cc4)cc3)N3CCC[C@@]3(C(=O)OC)[C@@H]2C1=O,3%,-13%,nt,21µM*,?
COC(=O)CNC(=O)CSc1nc2c(sc(=S)n2-c2ccccc2)c(=O)[nH]1,nt,2%,3%,-3%,3%
Cc1cc(/C([O-])=C(/C(=S)Nc2ccc(F)cc2)[n+]2ccccc2)c(C)n1Cc1ccccc1Cl,8%,-1%,-8%,23µM*,21µM*
C=C(C)CSc1nnc(-c2ccccc2)n1N,2%,-1%,-26%,5%,9%
Cc1ccccc1NC(=S)NC1CCN(Cc2ccccc2)CC1,-1%,4%,-10%,-38%,-28%
CCCOc1ccc(Oc2nc(-c3ccncc3)nc3ccccc23)cc1,-1%,-3%,4%,?,5%
SMILES,TDP1 block,uPA surface inh,miR-21 act,TDP1 cell noCPT,DT40 TDP1 CPT
COCCn1c(C(C)C)nc2ccccc21,nt,8%,0%,6%,-3%
COc1cc(/C=C2/C(=O)ON=C2c2ccccc2)ccc1O,0%,2%,-18%,18µM*,23µM*
Cc1cc(/C([O-])=C(/C(=S)Nc2ccccc2)[n+]2ccccc2)c(C)n1-c1ccccc1,5%,1%,-46%,?,?
CCOc1ccc(C(C)NC(=S)NC2CCCCC2)cc1 (configuration not stated),5%,-1%,5%,?,?
O=C(NCCCN1CCOCC1)C(=O)NCC1OCCN1S(=O)(=O)c1ccc(Cl)cc1 (configuration not stated),nt,nt,nt,?,-2%
O=C(NN=Cc1ccccc1OC(F)F)c1ccc(NS(=O)(=O)c2cccs2)cc1,2%,-1%,nt,?,?
COc1ccc(CCC(=O)NCc2cccc(C(F)(F)F)c2)cc1,nt,-11%,-1%,-4%,-5%
COc1cccc(-c2ncc3ccccc3c2COC(=O)c2ccccc2C(=O)O)c1,0%,0%,nt,?,-26%
CCOc1ccc2[nH]c3c(NCCC(C)C)ncnc3c2c1,nt,?,25%,18µM*,26µM*
OCCN1CCN(c2nc(-c3ccccc3O)nc3ccccc23)CC1,nt,2%,9%,16µM*,-8%
C[C@@H]1CN(S(=O)(=O)c2ccc3c(c2)OCCO3)CCN1S(=O)(=O)c1c(F)cccc1F,1%,13%,nt,nt,nt
Cc1cccc(C)c1OCC(=O)NCC1(N2CCOCC2)CCCCC1,-4%,nt,15%,?,16µM*
CCOC(=O)c1sc2nc(N3CCOCC3)c3c(c2c1N)CC(C(C)C)OC3 (configuration not stated),3%,6%,-3%,-13%,8.2µM*
CCOC(=O)CSc1nc2cc3c(cc2c(=O)n1CCCC(=O)NCCc1ccc(OC)c(OC)c1)OCO3,5%,nt,-7%,13µM*,?
O=C(c1ccc(CN2CCc3ccccc3C2)cc1)N1CCN(c2ccccc2)CC1,0%,-1%,3%,?,13µM*
CC(=O)NNC(=O)c1cc2c3ccccc3n(C)c2s1,8%,-19%,-2%,-2%,5%
CCC(=O)Nc1ccc(/C(C)=N/NC(=O)c2c(Br)c(C)nn2C)cc1,0%,-29%,23%,15µM*,?
Cc1cccn2c(CNCC3(c4ccccc4)CCCC3)c(C(=O)N3CCOCC3)nc12,3%,6%,5%,10µM*,13µM*
COc1cc(/C(C)=N/NC(=O)c2cccc(S(=O)(=O)N3CCCC3)c2)cc(OC)c1OC,3%,-16%,0%,?,-19%
COc1cccc(CNC(=O)c2nn(C)c3c2CS(=O)(=O)c2ccccc2-3)c1,4%,nt,1%,?,?
N#CCCn1cc(/C=N/NC(N)=S)c(-c2ccc(-c3ccccc3)cc2)n1,8%,-13%,3%,4.1µM*,?
Cn1c(OCc2ccc3c(c2)OCO3)nc2c1c(=O)n(Cc1cccc(Cl)c1)c(=O)n2C,nt,4%,nt,10µM*,?
O=C(O)CCSCc1ccccc1F,2%,-4%,-4%,0%,6%
CCCCCCCCN1C(=O)[C@H](CC(=O)NCC2CCCCC2)C[C@@]2(C(=O)OCC)CCC=C12,nt,nt,nt,18µM*,16µM*
